Source: PubChem BioAssay AID720597 (Broad Institute, 2013)
Potency and affinity values are given separately. Active and inactive are the calls of the source.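 How the source made its calls: active means fitted half-maximal dose no more than twice the top valid tested dose, for compounds that lower signal; inconclusive means fit invalid, or curve flat with activity between -70 and -30; inactive means potency past limit, curve flat within ±30, or signal increasing.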

target: NAD-dependent protein deacylase sirtuin-5, mitochondrial (Homo sapiens) (UniProt Q9NXA8); assay: blockers of sirtuin-5 peptide desuccinylation – biochemical, fluorescence imaging, cherry-pick, set 6, dose response (AID 720597); settings: Purified SirT5, succinyl-peptide-AMC/trypsin fluorescence; series mostly up to 15 µM;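 further: lower AMC signal can also come from blocking the trypsin step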
Sequence (Q9NXA8 whole entry, looked up): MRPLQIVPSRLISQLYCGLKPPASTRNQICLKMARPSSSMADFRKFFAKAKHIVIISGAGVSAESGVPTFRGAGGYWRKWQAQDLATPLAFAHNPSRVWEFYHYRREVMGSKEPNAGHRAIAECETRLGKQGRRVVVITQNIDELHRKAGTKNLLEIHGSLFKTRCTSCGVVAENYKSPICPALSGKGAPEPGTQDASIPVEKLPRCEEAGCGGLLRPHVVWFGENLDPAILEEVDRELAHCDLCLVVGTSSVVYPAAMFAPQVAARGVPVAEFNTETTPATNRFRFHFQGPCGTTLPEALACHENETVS

Row | Compound | outcome
1 | CCCC(=O)Nc1ccc2c(c1)OC[C@@H](C)N(Cc1ccccc1OC)C[C@@H](C)[C@H](OC)CN(C)C2=O | inactive
2 | COc1ccccc1C#Cc1ccc([C@H]2[C@@H](CO)N3CCCCN(C(=O)C4CCCC4)C[C@@H]23)cc1 | inactive
3 | CC(C)NC(=O)Nc1ccc2c(c1)C(=O)N([C@H](C)CO)C[C@H](C)[C@@H](CN(C)Cc1ccc(Cl)c(Cl)c1)O2 | inactive
4 | C[C@@H]1CCCCO[C@H](CN(C)Cc2ccc(C(F)(F)F)cc2)[C@H](C)CN([C@H](C)CO)C(=O)c2cc(NC(=O)c3ccncc3)ccc2O1 | inactive
5 | C[C@H](CO)N1C[C@H](C)[C@@H](CN(C)Cc2ccc(C(F)(F)F)cc2)OCCCC[C@H](C)Oc2ccc(NS(=O)(=O)c3ccc(Cl)cc3)cc2C1=O | inactive
6 | COc1cccc(NC(=O)N2CC(=O)N3[C@@H](CO)[C@H](c4ccc(C#CCC5CCCC5)cc4)[C@@H]3C2)c1 | inactive
7 | C[C@@H]1CN([C@H](C)CO)C(=O)c2c(c3ccccc3n2C)-c2ccccc2CO[C@@H]1CN(C)S(=O)(=O)c1ccc(C(F)(F)F)cc1 | inactive
8 | COc1ccc(NC(=O)N(C)C[C@H]2Oc3ccc(NS(=O)(=O)c4ccc(OC)cc4)cc3CC(=O)N([C@H](C)CO)C[C@H]2C)cc1 | inactive
9 | O=C(CN1CCOCC1)N1CCCCN2[C@H](C1)[C@H](c1ccc(-c3ccccc3F)cc1)[C@@H]2CO | inactive
10 | Cc1noc(C)c1S(=O)(=O)Nc1ccc2c(c1)CC(=O)N([C@H](C)CO)C[C@H](C)[C@H](CN(C)Cc1ccncc1)O2 | inactive
11 | COc1ccc(S(=O)(=O)Nc2ccc3c(c2)C(=O)N([C@H](C)CO)C[C@@H](C)[C@@H](CN(C)Cc2ccc(C(F)(F)F)cc2)OCCCC[C@@H](C)O3)cc1 | inactive
12 | CC1c2nc3ccccc3n2C(CC(=O)NCc2ccc(Cl)cc2)C(=O)N1Cc1ccccc1 (stereo not given) | inactive
13 | Cc1ccc(S(=O)(=O)N(C)C[C@@H]2OCCCC[C@@H](C)Oc3ccc(NS(=O)(=O)c4ccc(Cl)cc4)cc3C(=O)N([C@H](C)CO)C[C@H]2C)cc1 | inactive
14 | CCCC(=O)Nc1ccc2c(c1)OC[C@H](C)N(Cc1ccccc1)C[C@H](C)[C@@H](OC)CN(C)C2=O | inactive
15 | CC(C)C#Cc1ccc2c(c1)O[C@@H](CN(C)Cc1ccccn1)[C@H](C)CN([C@H](C)CO)S2(=O)=O | inactive
16 | CC(=O)N(Cc1cccc(F)c1)C[C@H]1[C@@H](c2ccccc2)[C@@H](CO)N1C(C)=O | inactive
17 | O=C(CCN1CCCCC1)N[C@@H]1CC[C@@H](CC(=O)N2CCC(Cc3ccccc3)CC2)O[C@@H]1CO | inactive
18 | C[C@H]1CN([C@@H](C)CO)C(=O)c2cc(NS(=O)(=O)c3ccc(Cl)cc3)ccc2O[C@H]1CN(C)Cc1ccc(Cl)c(Cl)c1 | inactive
19 | C[C@@H]1CN([C@H](C)CO)S(=O)(=O)c2ccc(C#CC3CC3)cc2O[C@@H]1CN(C)Cc1ccccc1F | inactive
20 | C[C@@H]1CN([C@@H](C)CO)C(=O)Cc2cc(NS(=O)(=O)c3ccc(F)cc3)ccc2O[C@@H]1CN(C)Cc1ccc(C(F)(F)F)cc1 | inactive

Row | Compound | outcome
21 | Cc1ccc(S(=O)(=O)N(C)C[C@H]2OCCCC[C@H](C)Oc3ccc(NS(=O)(=O)c4ccc(Cl)cc4)cc3C(=O)N([C@H](C)CO)C[C@H]2C)cc1 | inactive
22 | O=C(Nc1cc(F)ccc1F)N1CC(=O)N2[C@H](CO)[C@@H](c3ccc(C#CC4CCCCC4)cc3)[C@@H]2C1 | inactive
23 | C[C@H]1CN([C@@H](C)CO)C(=O)CCCn2cc(nn2)CO[C@H]1CN(C)Cc1ccccc1 | inactive
24 | CCCC#Cc1ccc2c(c1)O[C@H](CN(C)C(=O)Nc1ccccc1F)[C@@H](C)CN([C@H](C)CO)S2(=O)=O | inactive
25 | CCS(=O)(=O)N1CC2(C1)CN(S(=O)(=O)c1cn(C)cn1)[C@@H](CO)c1[nH]c3cc(OC)ccc3c12 | inactive
26 | COc1cccc(S(=O)(=O)N(C)C[C@H]2Oc3cc(C4=CCCC4)ccc3S(=O)(=O)N([C@@H](C)CO)C[C@@H]2C)c1 | inactive
27 | COc1ccc(S(=O)(=O)Nc2ccc3c(c2)C(=O)N([C@@H](C)CO)C[C@H](C)[C@H](CN(C)S(=O)(=O)c2ccc(Cl)cc2)OCCCC[C@@H](C)O3)cc1 | inactive
28 | C[C@H]1CN([C@@H](C)CO)S(=O)(=O)c2ccc(C#CC(C)(C)O)cc2O[C@H]1CN(C)Cc1ccc(-c2ccccc2)cc1 | inactive
29 | C[C@H](CO)N1C[C@H](C)[C@@H](CN(C)Cc2ccc(Oc3ccccc3)cc2)Oc2c(NC(=O)CCCCCC(=O)Nc3ccccc3N)cccc2C1=O | inactive
30 | CCN1[C@@H]2c3ccc(-c4cccc(F)c4)c(=O)n3C[C@@H]2[C@@H](CO)[C@@H]1C(=O)N[C@H](C)c1ccccc1 | inactive
31 | O=S(=O)(c1ccc(F)cc1)N1CCCCN2[C@@H](CO)[C@H](c3ccc(-c4ccccc4F)cc3)[C@@H]2C1 | inactive
32 | O=C(Cc1ccncc1)N[C@H]1CC[C@H](CCn2cc(-c3ccccc3F)nn2)O[C@@H]1CO | inactive
33 | Cc1ccc(S(=O)(=O)N(C)C[C@@H]2OCCCC[C@H](C)Oc3ccc(NS(=O)(=O)c4ccc(Cl)cc4)cc3C(=O)N([C@H](C)CO)C[C@@H]2C)cc1 | inactive
34 | COCCNC(=O)c1cc2c(c(-c3cccc(-c4cccc(F)c4)c3)n1)[C@H](CCO)N([S@@](=O)C(C)(C)C)C2 | inactive
35 | COc1cccc(S(=O)(=O)N(C)C[C@H]2Oc3cc(C4=CCCCC4)ccc3S(=O)(=O)N([C@H](C)CO)C[C@H]2C)c1 | inactive
36 | C[C@H]1CN([C@@H](C)CO)S(=O)(=O)c2ccc(C3=CCCCC3)cc2O[C@H]1CN(C)S(=O)(=O)c1ccc(F)cc1 | inactive
37 | C[C@@H]1CN([C@H](C)CO)S(=O)(=O)c2ccc(C#CC3CC3)cc2O[C@H]1CN(C)Cc1ccccc1F | inactive
38 | CCCNC(=O)N1CC2(C1)[C@H](c1ccccc1)[C@H](CO)N2C(=O)C1CC1 | inactive
39 | C[C@H]1CN([C@@H](C)CO)S(=O)(=O)c2ccc(C#Cc3ccc(F)cc3)cc2O[C@@H]1CN(C)C(=O)NC1CCCCC1 | inactive
40 | C[C@@H]1CN([C@@H](C)CO)C(=O)c2cc(C#CCN(C)C)cnc2O[C@H]1CN(C)Cc1ccncc1 | inactive
